Rows were chosen to be rich in hits. Some 9.2% of all compounds tested hit in one or more screens of this group.
HTT aggregate: reduces HttQ103-GFP aggregates in PC12 cells; PC12 HttQ103-GFP aggregates, Acumen cytometry, 40 h; Potency, µM (doses to about 46.1 µM), for the others: top-dose activity change, negative = inhibition, most hits filed as inhibitors; hit rate 1.1% among 220,000; active means well fitted curve in the direction sought with a large enough effect; inconclusive means small, poorly fitted or top-dose-only effect, or another doubt; inactive means no such curve, though single readings can be large; an effect the other way counts as inactive or inconclusive; further: on the % scale 0 is the no-effect control and ±100 the full control effect; nearly all actives have a fitted effect of over 60% in size
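PC12 cells stably carrying ecdysone-inducible HTT exon 1 Q103–GFP were induced with tebufenozide (100 nM final) and treated with library compounds in titration. GFP aggregates in lysates were counted by laser scanning cytometry.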
HPGD block: blocks human HPGD enzyme activity. hit rate 4.3% among 150,000. P15428. Potency, µM, without a hit: top-dose activity change, negative = inhibition, actives largely listed as inhibitors. purified HPGD, NADH fluorescence kinetic, PGE2 substrate; further: on the % scale 0 is the no-effect control and ±100 the full control effect
Target sequence (P15428 whole entry, looked up): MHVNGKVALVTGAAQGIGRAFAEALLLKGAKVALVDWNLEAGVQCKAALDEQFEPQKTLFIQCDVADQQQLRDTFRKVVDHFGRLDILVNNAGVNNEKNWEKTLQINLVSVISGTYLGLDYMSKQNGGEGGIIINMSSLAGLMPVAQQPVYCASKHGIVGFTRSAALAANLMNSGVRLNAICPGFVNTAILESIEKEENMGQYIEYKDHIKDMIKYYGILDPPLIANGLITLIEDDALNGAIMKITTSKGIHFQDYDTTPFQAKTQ
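NADH formation kinetics: reaction with 30 uM PGE2 and 1 mM NAD+ (final), 20 nM enzyme, Tris-HCl pH 8 with Tween 20, after 15 min compound preincubation at room temperature. Fluorescence change, last versus first of five reads.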
HTT cytoprotect: cytoprotection in Huntington HTT-Q103 PC12 cell model. PC12 HTT-Q103 induced, cytoprotection, ATP luminescence, 40 h. Potency, µM (series often up to 56.4 µM), for the others: cytoprotection (ATP increase), hits mostly activators. hit rate 0.14% among 230,000; active means well fitted curve in the direction sought with a large enough effect; inconclusive means small, poorly fitted or top-dose-only effect, or another doubt; inactive means no such curve, though single readings can be large; an effect the other way counts as inactive or inconclusive; further: % of control where 0% means no effect; nearly all actives have a fitted effect of over 45% in size
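PC12 cells stably carrying ecdysone-inducible Htt exon 1 (Q103)–GFP were induced with 100 nM tebufenozide (final) alongside library compounds in a dose series. Cytoprotection was scored as retained ATP by ATPlite luminescence.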
ALDH1A1 block: blocks purified human ALDH1A1 activity; P00352; Purified ALDH1A1, NADH fluorescence, propionaldehyde substrate; Potency, µM (titrated, usually from 75.3 µM), inactives show top-dose activity, negative = inhibition, usual class: inhibitors; hit rate 7.3% among 220,000;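 further: plate controls were no enzyme wells and a reference inhibitor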
Target sequence (P00352 whole entry, looked up): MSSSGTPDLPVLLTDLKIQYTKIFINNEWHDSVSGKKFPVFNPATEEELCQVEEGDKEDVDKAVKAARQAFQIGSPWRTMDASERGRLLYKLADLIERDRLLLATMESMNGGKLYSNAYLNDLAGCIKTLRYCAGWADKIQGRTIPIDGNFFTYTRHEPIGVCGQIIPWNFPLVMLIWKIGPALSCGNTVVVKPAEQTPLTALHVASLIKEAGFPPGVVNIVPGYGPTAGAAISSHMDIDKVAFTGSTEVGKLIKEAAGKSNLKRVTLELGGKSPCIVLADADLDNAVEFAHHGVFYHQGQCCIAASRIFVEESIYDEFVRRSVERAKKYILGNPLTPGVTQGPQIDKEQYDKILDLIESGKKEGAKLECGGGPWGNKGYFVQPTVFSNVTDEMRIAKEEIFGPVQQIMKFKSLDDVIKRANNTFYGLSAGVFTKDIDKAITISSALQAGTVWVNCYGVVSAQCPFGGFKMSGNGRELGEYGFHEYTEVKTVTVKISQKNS
LMNA splice mod: LMNA splicing modulation; Potency, µM (top dose mostly 46.1 µM), for the others: at the top dose ratio change, negative = inhibition, usual class: inhibitors; AID 1487; HeLa LMNA splicing GFP/RFP minigene ratio, 48 h; hit rate 0.01% among 200,000; active means well fitted inhibition curve with a large enough effect in the signal ratio, with a control signal flat, not every such curve was filed as active; inconclusive means small, poorly fitted or top-dose-only effect, or effect the other way, or a change in a side signal; the % refers to the signal ratio; further: on the % scale 0 is the no-effect control and ±100 the full control effect
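S3 HeLa stable clones carrying a lamin A-EGFP splicing minigene plus DsRed2 were seeded at 600 cells/well in Opti-MEM with 2% FBS, pin-dosed and incubated 48 h at 37°C. Acumen cytometry (488 nm) gave the GFP/RFP total-intensity ratio.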
KDM4E inh: JMJD2E (human) inhibition. JMJD2E catalytic domain, FDH-coupled NADH fluorescence (FDH is formaldehyde dehydrogenase). Potency, µM (titrated, usually from 57.1 µM), inactives show at the top dose activity change, negative = inhibition, usual class: inhibitors. B2RXH2. hit rate 1.6% among 230,000;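 further: 0% = wells with enzyme and -100% = buffer wells without enzyme; nearly all actives have a fitted effect of over 50% in size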
Numbers without * were called inactive; u = inconclusive; x = no result given; [ ] = another dose, or the depositor's remark. Unless noted, the call rests on the fitted dose curve; in most records, active means well fitted inhibition curve with a large enough effect (not every such curve was filed as active); inconclusive means small, poorly fitted or top-dose-only effect, or another doubt; inactive means no such curve, though single readings can be large or run the other way. Potency means the concentration at half of the fitted maximal effect.

SMILES	HTT aggregate	HPGD block	HTT cytoprotect	ALDH1A1 block	LMNA splice mod	KDM4E inh
O=C1c2cccnc2C(Nc2ccccc2Br)N1Cc1ccco1 (stereo not drawn)	-20%	x	-11%	25µM*	x	-4%
O=C1C=CC(=O)N1c1cccc(-c2ccccc2)c1	u	x	-69%[10 µM]	0.02µM*	x	-1%
O=C(c1ccccc1F)N1CCN(c2ccc([N+](=O)[O-])c(N3CCOCC3)c2)CC1	19%[9.22 µM]	x	7%[10 µM]	0.71µM*	x	3%
CC(=O)N1CCC[C@@]2(CCN(C(=O)Nc3ccccc3)C2)C1	x	-9%	0%	5%	x	x
O=S1(=O)N=C(N(Cc2cccs2)c2ccc(O)cc2)c2ccccc21	x	x	x	u	x	3%
COc1ccc(N=Cc2nc(-c3ccccc3)oc2OC(C)=O)cc1	6%[9.22 µM]	x	16%[10 µM]	x	x	12%
O=C(NCc1ccccc1Cl)C1CCCN(c2ncnc3onc(-c4ccc(F)cc4)c23)C1 (stereo not drawn)	x	x	x	x	-10%[46 µM]	x
CCc1[nH]c(=S)c(C#N)c2c1CCCC2	-7%	20µM*	x	u	0%	-10%
c1csc(-c2cn3ccc4ccccc4c3n2)c1	-1%[9.22 µM]	x	-39%[10 µM]	5µM*	x	-3%
CCCSc1nnc(Sc2nnnn2-c2ccccc2)s1	22µM*	-28%	-58%[10 µM]	11µM*	u	-2%
O=S(=O)(c1ccc(NC(=S)NCCC(c2ccccc2)c2ccccc2)cc1)N1CCOCC1	u	-16%	-36%[10 µM]	13µM*	u	-2%
COc1cc(/C=C(\NC(C)=O)C(=O)Nc2ccccc2C)ccc1OC(C)=O	0%	0%	2%[10 µM]	28µM*	-4%	6%
O=C(N/N=C/c1ccccn1)c1sc2ccccc2c1Cl	11%[9.22 µM]	x	-30%[10 µM]	11µM*	x	u
COc1cccc(C(=O)Nc2cccc(-c3nc4ncccc4o3)c2C)c1	-30%	-16%	-13%	u	20%	-2%
COc1ccc(CCC(=O)NCCc2csc(-c3ccc(C(F)(F)F)cc3)n2)cc1	x	x	x	x	-10%[46 µM]	x
CCSc1nnc(NC(=O)C(NC(=O)c2ccc(Cl)cc2)C(C)C)s1 (stereo not drawn)	32µM*	-4%	x	4%	u	u
CCCCCCCCCCC/C=C\C/C=C\CCCC(=O)O	x	-8%	-7%	11%	x	-4%
Cc1ccc(S(=O)(=O)/N=C2/NC(=O)/C(=C/c3ccccc3)S2)cc1	u	x	-29%	u	x	u
CCOC(=O)N1CCN(S(=O)(=O)c2cc(OCC)ccc2OCC)CC1	0%	-11%	11%	-7%	7%	4%
CO[C@H]1COC(=O)[C@@H](Cc2ccccc2)NC(=O)[C@@H](C)COC(=O)C/C=C\[C@@H]1C	x	x	u	0%[13.5 µM]	x	x
COc1cccc(CC(=O)N2CCc3nc(-c4ccc(OC)cc4C)c4c(c3C2)CO[C@@H](c2ccccc2)C4)c1	x	-11%	5%[10 µM]	4µM*	u	-2%[11.4 µM]
COc1ccccc1N1CCN(C(CNS(=O)(=O)c2cc(F)ccc2F)c2cccnc2)CC1 (stereo not drawn)	-13%	-10%	x	20µM*	3%	u
COc1ccccc1-c1nc(N(C)C)c2ccccc2n1	x	x	-110%	17%	u	x
CC(=O)N1CCN(c2ccc(NC(=S)NC(=O)COc3ccc(C(C)(C)C)cc3)cc2)CC1	2%	-10%	17%[10 µM]	19µM*	u	0%
CCOC(=O)c1ccc(C#Cc2ccc3c(c2)C(C)(C)CCS3)nc1	0%	x	-33%	x	x	x
SMILES	HTT aggregate	HPGD block	HTT cytoprotect	ALDH1A1 block	LMNA splice mod	KDM4E inh
CCN(CC)C(=O)/C=C/c1ccc(OC)c(S(=O)(=O)N2CCCCC2)c1	-18%	x	-49%	-15%	x	3%
COc1ccc(OC)c(CNC(=O)C2COc3ccccc3C2)c1 (stereo not drawn)	x	x	x	x	5%[46 µM]	x
COc1ccc(/C=N/NC(=O)CSc2n[nH]c(=O)[nH]c2=O)cc1	-23%	20µM*	2%[10 µM]	-15%	-6%	-3%
COc1ccccc1-c1ccc(NC2CCCCC2)nn1	-2%	7.1µM*	-17%[10 µM]	-5%	-15%	-18%
O=C(O)CSCC(=O)NCc1ccccc1	-5%	-4%	0%[10 µM]	-11%	4%	-10%
COc1ccc(-c2cc(-c3ccccc3)nc(SCC(=O)Nc3ncc(C)s3)c2C#N)cc1	14%	u	-5%[10 µM]	u	-13%	u
COc1ccc(-n2nc(C(=O)N3CCCCC3)c3ccccc3c2=O)cc1	2.8µM*	-5%	10%	7%	-3%	-5%
O=C(CCCc1nc2ccccc2s1)NCc1ccccc1	-29%	14µM*	x	10%	7%	6%
CC(C)(C)NC(=O)C(c1cccnc1)N(C(=O)c1ccc(Cl)nc1)C1CCCC1 (stereo not drawn)	7%[9.22 µM]	x	-13%[10 µM]	5.6µM*	x	0%
O=C(O)/C=C(/C(=O)O)[C@]12CCN3CC4=CCO[C@@H]5CC(=O)N[C@@H]1C5[C@H]4C[C@H]32 (stereo partly drawn)	x	-5%	x	-2%[13.5 µM]	x	x
CC(=O)NC(CCS(C)(=O)=O)C(=O)Nc1ccc2c(c1)OCCO2 (stereo not drawn)	21%	-6%	-8%[10 µM]	-12%	11%	-28%
O=[N+]([O-])c1ccc(Nc2nc(N/N=C/c3cccc(F)c3)nc(N3CCCC3)n2)cc1	u	-6%	7%[10 µM]	u	u	1%
COC(=O)c1cc(NC(=S)NCc2ccc(Cl)cc2)cc(C(=O)OC)c1	-6%	-25%	-2%[10 µM]	11µM*	u	-19%
CCOC(=O)C1=C(O)/C(=C\c2ccc(CNC(=O)C(=O)Nc3ccccc3)o2)N=C1C	20%	32µM*	13%	11µM*	u	-6%
C[C@@H]1CCN=C(N)S1	x	-4%	u	-7%	x	9%
Cc1oc2ncn(CC(C)C)c(=O)c2c1C(=O)NCCc1ccccc1	x	x	x	x	-12%[46 µM]	x
O=c1cc(CO)oc(C(Nc2ccccn2)c2ccccc2Cl)c1O (stereo not drawn)	-18%	x	u	5µM*	x	u
Fc1ccccc1NC(=S)NCCc1ccccc1	-29%	-16%	-4%	-1%	9%	-1%
O=C(CCl)Nc1cccc(S(=O)(=O)N2CCCCCC2)c1	10µM*	x	31%[10 µM]	0.71µM*	u	0%
O=C(CSc1nc2ccccc2c(=O)n1Cc1ccco1)c1ccc(F)cc1	0%	-30%	3%[10 µM]	11µM*	u	-14%
